# Data as given in the supplement of paper PMC8728848.
# The full list was thinned out, with the strongest signals kept by preference.
# Legend:
# Experiment in all cases: glycan array binding signal (z-score within array); higher = stronger binding
# Conditions in all cases: glycan notation: IUPAC condensed, linker removed
# [1] = biological target: Gal(b1-4)GlcNAc(b1-6)GalNAc
# Outline: (§1)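 Glycan array data came from 3228 arrays in the Consortium for Functional Glycomics database, and only arrays with an available protein sequence were kept. Glycan names were put into IUPAC-condensed notation, and columns mapping to the same glycan were averaged. The binding signal is a within-array Z-score, averaged across arrays of one protein sequence run at different concentrations or buffers and across linkers. A negative Z-score can be read as non-binding.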
# Gal6S(b1-4)Glc6S = biological target: Gal6S(b1-4)Glc6S
# Outline: as §1
# GalNAc(b1-3)Gal = biological target: GalNAc(b1-3)Gal
# Outline: as §1
# GalNAc3S(b1-4)GlcNAc = biological target: GalNAc3S(b1-4)GlcNAc
# Outline: as §1
# GlcA(b1-3)GlcNAc = biological target: GlcA(b1-3)GlcNAc
# Outline: as §1
# [2] = biological target: GlcNAc(a1-4)Gal(b1-4)GlcNAc(b1-3)Gal(b1-4)GlcNAc
# Outline: as §1
# [3] = biological target: GlcNAc(a1-4)Gal(b1-4)GlcNAc(b1-3)Gal(b1-4)GlcNAc(b1-3)Gal(b1-4)GlcNAc
# Outline: as §1
# [4] = biological target: GlcNAc(b1-3)Gal(b1-4)GlcNAc(b1-3)Gal(b1-4)GlcNAc
# Outline: as §1
# [5] = biological target: GlcNAc(b1-3)Gal(b1-4)GlcNAc(b1-3)Gal(b1-4)GlcNAc(b1-3)Gal(b1-4)GlcNAc(b1-2)Man(a1-3)[GlcNAc(b1-3)Gal(b1-4)GlcNAc(b1-3)Gal(b1-4)GlcNAc(b1-3)Gal(b1-4)GlcNAc(b1-2)Man(a1-6)]Man(b1-4)GlcNAc(b1-4)[Fuc(a1-6)]GlcNAc
# Outline: as §1
# [6] = biological target: GlcNAc(b1-3)[GlcNAc(b1-6)]Gal(b1-4)GlcNAc
# Outline: as §1
# Neu5Ac(a2-3)Gal = biological target: Neu5Ac(a2-3)Gal
# Outline: as §1
# [7] = biological target: Neu5Ac(a2-3)Gal(b1-3)GalNAc6S
# Outline: as §1
# [8] = biological target: Neu5Ac(a2-3)Gal(b1-4)GlcNAc(b1-3)Gal(b1-4)[Fuc(a1-3)]GlcNAc
# Outline: as §1
# [9] = biological target: Neu5Ac(a2-3)Gal(b1-4)[Fuc(a1-3)]GlcNAc(b1-3)GalNAc
# Outline: as §1
# [10] = biological target: Neu5Ac(a2-3)Gal(b1-4)[Fuc(a1-3)]GlcNAc(b1-6)[Gal(b1-3)]GalNAc
# Outline: as §1
# [11] = biological target: Neu5Ac(a2-6)Gal(b1-4)GlcNAc(b1-2)Man
# Outline: as §1
# [12] = biological target: Neu5Ac(a2-6)Gal(b1-4)GlcNAc(b1-2)Man(a1-3)Man(b1-4)GlcNAc(b1-4)GlcNAc
# Outline: as §1
# [13] = biological target: Neu5Ac(a2-6)Gal(b1-4)GlcNAc(b1-2)Man(a1-3)[Gal(b1-4)GlcNAc(b1-2)Man(a1-6)]Man(b1-4)GlcNAc(b1-4)GlcNAc
# Outline: as §1
# [14] = biological target: Neu5Ac(a2-6)Gal(b1-4)GlcNAc(b1-2)Man(a1-6)[Man(a1-3)]Man(b1-4)GlcNAc(b1-4)GlcNAc
# Outline: as §1
# [15] = biological target: Neu5Ac(a2-6)Gal(b1-4)GlcNAc(b1-2)[Neu5Ac(a2-6)Gal(b1-4)GlcNAc(b1-4)]Man(a1-3)[GlcNAc(b1-4)][Neu5Ac(a2-6)Gal(b1-4)GlcNAc(b1-2)[Neu5Ac(a2-6)Gal(b1-4)GlcNAc(b1-6)]Man(a1-6)]Man(b1-4)GlcNAc(b1-4)GlcNAc
# Outline: as §1
# [16] = biological target: Neu5Ac(a2-6)Gal(b1-4)GlcNAc(b1-3)Gal(b1-4)GlcNAc(b1-2)Man(a1-3)[Neu5Ac(a2-6)Gal(b1-4)GlcNAc(b1-3)Gal(b1-4)GlcNAc(b1-2)Man(a1-6)]GalNAc
# Outline: as §1
# [17] = biological target: Neu5Ac(a2-6)Gal(b1-4)GlcNAc(b1-6)[Gal(b1-3)GlcNAc(b1-3)]Gal(b1-4)Glc
# Outline: as §1
# Neu5Ac(a2-6)GalNAc = biological target: Neu5Ac(a2-6)GalNAc
# Outline: as §1
# [18] = biological target: Neu5Ac(a2-6)GalNAc(b1-4)GlcNAc6S
# Outline: as §1
# [19] = biological target: Neu5Ac(a2-8)Neu5Ac(a2-8)Neu5Ac(a2-3)[GalNAc(b1-4)]Gal(b1-4)Glc
# Outline: as §1
# [20] = biological target: Neu5Gc(a2-8)Neu5Ac(a2-3)Gal(b1-4)GlcNAc
# Outline: as §1
binder,measurement,setting,value
SP16664D-bth-476-27-476 (Bacteroides thetaiotaomicron) (protein) DDLEVGKNIDESAYSGIYENNAYLRDGKSNLVSKVVELHGETYATTVKMGLSKTPNTATSAKVKIDAAYLETYNKAHNTDFALYPQDLVTFANEGILTVNANTKSAEVEMTIRAGEGLQEDKTYAIPVAISDQSSDITIKDEDAKHCIYLVKDMRNAGDAYKGEGVMQGYLFFEVNDVNPLNTLSFQLENGKLLWDVVVLFAANINYDAEAGRPRVQCNPNVQYLLDNNETLLQPLRRRGVKVLLGLLGNHDITGLAQLSEQGAKDFAREVAQYCKAYNLDGVNYDDEYSNSPDLSNPSLTNPSTAAAARLCYETKQAMPDKLVTVFDWGQMYGVATVDGVDAKEWIDIVVANYGSAAYPIGQMTKKQCSGISMEFNLGGGGSLSASKAQSMIDGGYGWFMGFAPSPAKYGSVFSRLQGGGEVLYGSNVAAPTIFYKKNDPTPYKYPDDL,glycan array binding signal (z-score),[1],-0.123
same,glycan array binding signal (z-score),Gal6S(b1-4)Glc6S,0.344
same,glycan array binding signal (z-score),GalNAc(b1-3)Gal,-0.159
same,glycan array binding signal (z-score),GalNAc3S(b1-4)GlcNAc,-0.345
same,glycan array binding signal (z-score),GlcA(b1-3)GlcNAc,-0.153
same,glycan array binding signal (z-score),[2],-0.259
same,glycan array binding signal (z-score),[3],-0.185
same,glycan array binding signal (z-score),[4],0.054
same,glycan array binding signal (z-score),[5],-0.18
same,glycan array binding signal (z-score),[6],-0.212
same,glycan array binding signal (z-score),Neu5Ac(a2-3)Gal,-0.156
same,glycan array binding signal (z-score),[7],-0.227
same,glycan array binding signal (z-score),[8],0.058
same,glycan array binding signal (z-score),[9],0.765
same,glycan array binding signal (z-score),[10],9.86
same,glycan array binding signal (z-score),[11],-0.235
same,glycan array binding signal (z-score),[12],-0.117
same,glycan array binding signal (z-score),[13],2.55
same,glycan array binding signal (z-score),[14],3.75
same,glycan array binding signal (z-score),[15],2.38
same,glycan array binding signal (z-score),[16],1.28
same,glycan array binding signal (z-score),[17],-0.349
same,glycan array binding signal (z-score),Neu5Ac(a2-6)GalNAc,-0.006
same,glycan array binding signal (z-score),[18],-0.065
same,glycan array binding signal (z-score),[19],2.53
same,glycan array binding signal (z-score),[20],-0.114
